N370S GC = inhibits or activates N370S mutant glucocerebrosidase. P04062. N370S GC spleen homogenate, 4MU-glucoside fluorescence. Potency, µM (doses to about 59.4 µM), for the others: at the top dose activity change, negative = inhibition, usual class: inhibitors. hit rate 0.092% among 330,000;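 further: potency means the concentration at half of the fitted maximal effect; 0% = full enzyme activity and -100% = no enzyme basal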
aGal spleen mod = alpha-galactosidase A (human) modulation. P06280. human spleen homogenate, 4MU-alpha-Gal fluorescence, 40 min. Potency, µM (doses to about 80 µM), for the others: at the highest dose activity change, negative = inhibition, usual class: inhibitors. hit rate 0.008% among 240,000. AID 2107;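 further: potency means the concentration at half of the fitted maximal effect; 0% = enzyme with vehicle and -100% = no enzyme basal signal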
Target sequence (P06280 32-429 limits assumed): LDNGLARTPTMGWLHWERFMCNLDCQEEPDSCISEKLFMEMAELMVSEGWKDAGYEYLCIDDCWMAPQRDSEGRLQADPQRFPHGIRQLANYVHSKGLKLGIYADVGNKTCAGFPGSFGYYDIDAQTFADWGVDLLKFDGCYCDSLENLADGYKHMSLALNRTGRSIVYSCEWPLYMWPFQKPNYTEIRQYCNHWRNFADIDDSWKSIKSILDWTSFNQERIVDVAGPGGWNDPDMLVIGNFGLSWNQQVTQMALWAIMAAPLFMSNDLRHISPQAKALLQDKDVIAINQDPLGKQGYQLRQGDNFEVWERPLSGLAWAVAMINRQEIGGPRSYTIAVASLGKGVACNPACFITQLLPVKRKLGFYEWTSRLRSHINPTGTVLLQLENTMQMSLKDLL
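Spleen homogenate 1 ug + cpd (titration) + 4-MU-alpha-D-galactopyranoside 1 mM; 37C 40 min; 50 mM citrate/phosphate pH 5.0, 0.01% Tween-20; stop pH 10; fluorescence 365/440; AC50 via Hill.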
GLA inh pH 4.5 = inhibitors of human alpha-galactosidase A at pH 4.5; P06280; 230,000 tested, under 10 active; purified enzyme, 4-MU-alpha-Gal fluorescence, pH 4.5; AID 1467; activity change, negative = inhibition, % at 105 µM;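 further: 0% = full activity with enzyme and -100% = basal without enzyme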
GAA glycogen mod = GAA glycogen-cleavage inhibition or activation | P10253 | recombinant GAA, glycogen substrate, Amplex Red glucose oxidase fluorescence | Potency, µM (titrated, usually from 76.4 µM), for the others: at the top dose activity change, negative = inhibition, usual class: inhibitors | hit rate 0.38% among 300,000 | AID 2100;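 further: potency means the concentration at half of the fitted maximal effect; 0% = full enzyme reaction and -100% = no-enzyme basal signal; the screen sought inhibitors and activators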
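qHTS, 1536-well; enzyme 4 nM final; cpd up to 77 uM; substrate bovine liver glycogen 30 ug; 50 mM citrate/phosphate pH 5.0, 0.01% Tween-20; 37 C, 40 min; Amplex Red detection 45 min RT; Hill fit → AC50.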
GAA spleen mod = inhibits or activates alpha-glucosidase in human spleen homogenate. P10253. hit rate 0.006% among 240,000. AID 2112. Potency, µM (series often up to 79.9 µM), without a hit: top-dose activity change, negative = inhibition, usual class: inhibitors. human spleen homogenate, 4-MU-alpha-glucoside fluorescence;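 further: potency means the concentration at half of the fitted maximal effect; 0% = enzyme with vehicle and -100% = no enzyme basal signal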
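Compounds were titrated against alpha-glucosidase in spleen homogenate at pH 5.0, with 1 mM 4-methylumbelliferyl substrate for 40 min at 37 C. Reactions were quenched with pH 10 NaOH/glycine and fluorescence measured.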
GAA inhib = blocks human lysosomal alpha-glucosidase. purified human GAA, 4-MU-alpha-glucoside fluorescence. hit rate 0.005% among 200,000. AID 1466. Potency, µM (titrated, usually from 76.9 µM), for inactives: top-dose activity change, negative = inhibition, usual class: inhibitors;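 further: potency means the concentration at half of the fitted maximal effect; plate controls were uninhibited enzyme wells for no effect and no-enzyme background for full effect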
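Fluorogenic assay: 4 nM human alpha-glucosidase with 400 uM 4-methylumbelliferyl-alpha-D-pyranoside in 50 mM citrate/phosphate, 0.005% Tween-20, pH 5.0, 20 min at room temperature. Compounds tested up to 77 uM; AC50 from Hill fits.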
* hit, by the source's call; ! = a repeat was not active; [ ] = remark or other dose. A selection: hits, their analogues and other compounds. The true share with any hit is near 0.41%. The call rests on the fitted dose curve; in most records, active means well fitted curve in the direction sought with a large enough effect; inconclusive means small, poorly fitted or top-dose-only effect, or another doubt; inactive means no such curve, though single readings can be large; an effect the other way counts as inactive or inconclusive.

Results for Cc1ccsc1/C=N/Nc1nc2ccccc2[nH]1 ?
N370S GC: -15%; aGal spleen mod: 0%; GLA inh pH 4.5: -1; GAA glycogen mod: 6.3µM*; GAA spleen mod: 0%; GAA inhib: -7%

Results for N#C/C(=C\c1ccc(O)c(O)c1)C(=O)N1CCCC1 ?
N370S GC: -27%; aGal spleen mod: -19%; GLA inh pH 4.5: -13; GAA glycogen mod: 2.8µM*; GAA spleen mod: -21%; GAA inhib: -3%

What do the screens show for `CC1=C(C(=O)O)N2C(=O)C(NC(=O)C(N)c3ccccc3)C2SC1` (configuration not stated)?
N370S GC: -3%; aGal spleen mod: -1%; GLA inh pH 4.5: 5; GAA spleen mod: -11%

Results for Cc1ccc(-n2c(=O)c3ccc(C(=O)NCc4ccco4)cc3n(Cc3ccccc3C#N)c2=O)cc1 ?
N370S GC: -9%; aGal spleen mod: 5%; GLA inh pH 4.5: -4; GAA glycogen mod: 32µM*!; GAA spleen mod: -8%; GAA inhib: 4%

What do the screens show for `CN1CCN(c2ncc3nc(-c4cccc(C#N)c4)c(=O)n(C)c3n2)CC1`?
N370S GC: 11%; aGal spleen mod: 24%; GAA spleen mod: -5%

How did O=C(NNC(=O)c1cc(O)c(O)c(O)c1)NC1CCCCC1 do in these assays?
N370S GC: 4%; aGal spleen mod: -2%; GLA inh pH 4.5: 10; GAA glycogen mod: 7.9µM*; GAA spleen mod: -10%; GAA inhib: -6%

Results for CC1CCc2c(nc3ncnn3c2N2CCN(c3ccccc3F)CC2)C1 (configuration not stated) ?
N370S GC: -3%; aGal spleen mod: inconclusive; GLA inh pH 4.5: -3; GAA glycogen mod: 1%; GAA spleen mod: -5%; GAA inhib: -3%

Results for O=C(Nc1ccc(N2CCCC2)cc1)C(c1ccccc1)c1ccccc1 ?
N370S GC: -10%; aGal spleen mod: -6%; GLA inh pH 4.5: 0; GAA glycogen mod: 3%; GAA spleen mod: -5%; GAA inhib: -5%

How did Oc1cccc(/C=N/N2CCN(c3ccccn3)CC2)c1 do in these assays?
N370S GC: 1%; aGal spleen mod: 0%; GLA inh pH 4.5: -7; GAA glycogen mod: inconclusive; GAA spleen mod: 0%

What do the screens show for `CCOc1ccc(CNC(=O)Cn2cc3c(n2)-c2c(oc(C(=O)N4CCOCC4)c2C)CC3)cc1`?
GAA glycogen mod: 8%[76.3 µM]

How did c1ccc(-c2nc(-c3cccc4ccccc34)c(NC3CCCCC3)o2)cc1 do in these assays?
N370S GC: 14%; aGal spleen mod: 10%; GLA inh pH 4.5: 2; GAA spleen mod: 5%

Results for CCCCCCC1(C)NC(=S)N(c2ccccc2)N1 (configuration not stated) ?
N370S GC: 9%; aGal spleen mod: -8%; GLA inh pH 4.5: 4; GAA glycogen mod: inconclusive; GAA spleen mod: -6%; GAA inhib: -4%

Results for CC1CCC(C(=O)O)NC1c1cccc(N2CCOCC2)c1 (configuration not stated) ?
N370S GC: -7%[12.8 µM]; aGal spleen mod: -1%[17.5 µM]; GAA spleen mod: -6%[17.4 µM]

What do the screens show for `COc1ccc(-n2cc(C(=O)N(C)c3cc(C)ccc3OC)c3ccccc3c2=O)cc1`?
GAA glycogen mod: 12%[76.3 µM]

How did CC#CC[N+](C)(C)CCCCCCCCCC do in these assays?
N370S GC: 16µM*; aGal spleen mod: 9%; GLA inh pH 4.5: -6; GAA glycogen mod: 17%; GAA spleen mod: -6%

How did Oc1ccccc1N1CCN(c2nc(-c3cccs3)nc3ccccc23)CC1 do in these assays?
N370S GC: 4.5µM*; aGal spleen mod: 8%; GLA inh pH 4.5: -2; GAA glycogen mod: 40µM*; GAA spleen mod: 6%

How did CC1(C)OC(=O)C(=NNc2ccc(O)cc2)C(=O)O1 do in these assays?
N370S GC: -23%; aGal spleen mod: -7%; GLA inh pH 4.5: 2; GAA glycogen mod: 11µM*; GAA spleen mod: -12%; GAA inhib: -3%

What do the screens show for `O=C(CCCn1c(=O)c2cccn2c2ccccc21)Nc1cccc(Cl)c1`?
GAA glycogen mod: -5%[76.3 µM]

What do the screens show for `COc1cc(-c2cn[nH]c2N)cc(OC)c1OC`?
N370S GC: -12%; aGal spleen mod: 7%; GLA inh pH 4.5: -6; GAA glycogen mod: 11µM*; GAA spleen mod: inconclusive; GAA inhib: inconclusive

What do the screens show for `COC[C@H]1OC=C[C@@H](OC)[C@@H]1OC`?
N370S GC: -5%; aGal spleen mod: 5%; GLA inh pH 4.5: -5; GAA spleen mod: 0%

Results for CCOc1ccccc1NC(=O)CC1SC(=N)N(c2ccccc2)C1=O (configuration not stated) ?
N370S GC: 6%; aGal spleen mod: -2%; GLA inh pH 4.5: -3; GAA glycogen mod: 24%; GAA spleen mod: -2%; GAA inhib: 5%

How did O=C(O)c1ccc(Nc2nc(-c3ccc([N+](=O)[O-])cc3)nc3ccccc23)cc1 do in these assays?
N370S GC: -6%; GAA glycogen mod: -9%

How did CCOC(=O)C1=C(C)N=C2c3ccccc3C(=O)C2C1c1ccc(Cl)cc1 (configuration not stated) do in these assays?
N370S GC: -5%[12.8 µM]; aGal spleen mod: -2%; GLA inh pH 4.5: 1; GAA glycogen mod: -29%; GAA spleen mod: -10%; GAA inhib: -3%

How did CN(C)NC(=O)c1ccsc1NC(=O)c1ccc(S(=O)(=O)N(C)C)cc1 do in these assays?
N370S GC: -7%; aGal spleen mod: -2%; GLA inh pH 4.5: 3; GAA glycogen mod: 5.6µM*; GAA spleen mod: -3%

How did Oc1ccc(/C=N/N2CCN(C3c4ccccc4-c4ccccc43)CC2)cc1O do in these assays?
N370S GC: -12%; aGal spleen mod: 0%; GLA inh pH 4.5: -8; GAA glycogen mod: 10µM*; GAA spleen mod: 0%

Results for O=C(/C=C/Nc1ccccc1O)c1ccco1 ?
N370S GC: -7%; aGal spleen mod: -5%; GLA inh pH 4.5: -9; GAA glycogen mod: 16µM*; GAA spleen mod: -1%

How did COc1ccc(OC)c(N=C2C(=O)Nc3ccccc32)c1 do in these assays?
N370S GC: -1%; aGal spleen mod: 3%; GLA inh pH 4.5: 0; GAA glycogen mod: 31µM*; GAA spleen mod: -2%; GAA inhib: inconclusive

Results for Cc1ccc(-c2cc(C(=O)N3CCN(S(=O)(=O)c4ccc(Br)s4)CC3)[nH]n2)c(C)c1 ?
GAA glycogen mod: 8.9µM*

Assay outcomes deposited in PubChem by National Center for Advancing Translational Sciences (NCATS).
